This is an account of results in PubChem BioAssay.

Calls of active or inactive are those of the source.

The target of the first assay is E3 ubiquitin-protein ligase XIAP (Homo sapiens) (UniProt P98170). The assay is described as follows: XIAP binders, primary screen, biophysical, small-molecule microarray, fluorescence 635 nm (AID 1181).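 Further: score merges 667 nm emission and signal to noise over triplicate slides.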 The following applies: small-molecule microarray binding, higher = more signal.
E3 ubiquitin-protein ligase XIAP (Homo sapiens), sequence (P98170 whole entry, looked up): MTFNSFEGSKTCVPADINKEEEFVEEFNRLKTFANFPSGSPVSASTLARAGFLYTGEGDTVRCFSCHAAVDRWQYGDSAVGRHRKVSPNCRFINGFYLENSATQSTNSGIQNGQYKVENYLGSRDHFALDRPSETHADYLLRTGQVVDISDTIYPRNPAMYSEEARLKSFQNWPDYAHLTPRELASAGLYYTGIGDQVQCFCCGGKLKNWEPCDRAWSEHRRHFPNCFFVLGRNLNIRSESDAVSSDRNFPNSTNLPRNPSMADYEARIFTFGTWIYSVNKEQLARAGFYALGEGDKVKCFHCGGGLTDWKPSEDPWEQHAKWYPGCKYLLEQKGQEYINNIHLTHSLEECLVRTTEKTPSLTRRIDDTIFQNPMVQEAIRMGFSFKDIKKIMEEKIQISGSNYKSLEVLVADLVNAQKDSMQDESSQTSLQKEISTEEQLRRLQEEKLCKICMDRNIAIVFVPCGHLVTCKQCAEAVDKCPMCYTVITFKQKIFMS
Turning to `CC1(C)[C@@H]2CC(C(O)C3C=CC4C(=O)N(c5ccccc5)C(=O)C4N3Nc3ccccc3F)=C[C@@H]1C2` (stereo partly specified), the composite z-score came out at 0.18.

`[N-]=[N+]=NCc1ccccc1[C@H]1OC(c2ccc(OCCCO)cc2)=N[C@@]1(Cc1ccccc1N=[N+]=[N-])C(=O)N1CCCCC1` displayed a composite z-score of -0.0062.

Regarding `CC(C)N1CC=CC23O[C@@H]4C=CCOC(=O)[C@@H]4[C@H]2C(=O)N(CCCCCCO)[C@@H]3C1=O` (stereo partly specified), the composite z-score worked out at 0.0342.

`CN1C(=O)C2C=CC(C(O)C3CCCCC3)N(N(c3ccccc3)c3ccccc3)C2C1=O` (stereo unspecified) gave a composite z-score of 0.264.

In turn, `CC(C)(C)OC(=O)CC[C@]1(C(=O)O)COC(c2ccc(OCCCO)cc2)=N1` showed a composite z-score of -0.118.

Regarding `O=C1O[C@H](c2ccccc2)[C@H](c2ccccc2)N2[C@H]1[C@@H](C(=O)N1CCN(c3ncccn3)CC1)[C@]1(C(=O)Nc3ccc(C#CCCO)cc31)[C@H]2c1ccc(OCCO)cc1`, the composite z-score worked out at 0.256.

For the molecule `CN1C(=O)C2C=CC(C(O)c3cccc4ccccc34)N(NC(=O)OC(C)(C)C)C2C1=O` (stereo unspecified), the composite z-score was determined as 0.156.

Another assay has as its system XIP peptide (Xip251-270) binding. The assay is described as follows: small-molecule binders of XIP peptide, primary screen, biochemical, small-molecule microarray, fluorescence 635/667 nm, 0.1 µg/mL protein (AID 1182). The following applies: fluorescent protein binding, 635 nm, higher = more signal, called active from +8 up or from −8 down.
Take `C=CCN1C(=O)[C@@]2(O[C@@H](CCO)[C@H]([Si](C)(C)c3ccc(OC)cc3)[C@H]2C)c2cc(NC(=O)[C@H](C)O)ccc21`: the composite z-score is 0.395 (inactive).

Turning to `COC(=O)[C@@]1(Cc2ccc(OC)cc2)[C@H]2c3cc(C(=O)N4CCCC4)n(CCF)c3C[C@H]2CN1C(=O)c1ccccc1`, the composite z-score is 1.24 (inactive).

Turning to `O=C1N(Cc2ccccc2)c2ccccc2[C@H]2OC(c3ccc(OCCCO)cc3)=N[C@@]12CCS(=O)(=O)c1ccccc1`, the composite z-score was 0.0535 (inactive).

`CC(=O)NCCCC[C@@H]1NC(=O)[C@@H]2C[C@H](C(=O)NCCCC[N+](C)(C)C)[C@H](c3cccc(OCCO)c3)N2C1=O`: the composite z-score is 0.383 (inactive).

For the molecule `COCCCNC(=O)[C@@]1(Cc2ccccc2I)c2ccccc2C(=O)N(Cc2ccccc2Cl)[C@H]1c1ccc(CO)cc1`, the composite z-score was 1.75 (inactive).

Take `COCCCNC(=O)[C@@]1(Cc2ccccc2CN=[N+]=[N-])N=C(c2ccc(OCCCO)cc2)O[C@H]1c1ccccc1N=[N+]=[N-]`: the composite z-score is 0.167 (inactive).

As to `NCCCCCCNC(=O)[C@H]1C[C@H]2C(=O)N3CCC[C@H]3C(=O)N2[C@H]1c1ccc(O)cc1`, the composite z-score was -0.118 (inactive).

Consider `C=C(/C(=C/C[C@@H](OC(=O)c1ccncc1)c1cccc(OCCO)c1)c1cc(C(=O)OC)ccc1OC)C(C)C`, for which the composite z-score is 0.577 (inactive).

For `CN1C(=O)C2C=CC(C(O)COCc3ccccc3)N(Nc3ccccc3)C2C1=O` (stereo unspecified), the composite z-score is -0.184 (inactive).

Turning to `C=C[C@@H](O)[C@H]1CC(c2ccccc2)=NO1`, the composite z-score is 0.465 (inactive).

For the molecule `COC(=O)[C@@]1(Cc2ccc(OC)cc2)[C@H]2c3cc(C(=O)N(C)C)n(CCF)c3C[C@H]2CN1C(=O)c1ccccc1`, the composite z-score was 0.0026 (inactive).

For `C=CCC(OC(C)=O)[C@@H]1[C@@H](N(Cc2ccc(-c3cccc(C(F)(F)F)c3)o2)C(=O)c2cccc3ccccc23)c2cc(OCCCO)ccc2N1C(=O)c1ccc(-c2ccccc2)cc1` (stereo partly specified), the composite z-score is -0.0517 (inactive).

Consider `COc1cc(NN2C(C(O)c3ccc(I)cc3)C=CC3C(=O)N(C)C(=O)C32)cc(OC)c1OC` (stereo unspecified), for which the composite z-score was 1.42 (inactive).

Consider `C=CCC(OC(C)=O)[C@@H]1[C@@H](N(Cc2cccc3ccccc23)C(=O)Cc2ccc(F)cc2)c2cc(OCCCO)ccc2N1C(=O)Cc1ccc(OC)cc1` (stereo partly specified), for which the composite z-score was -0.51 (inactive).

Regarding `C=CCOC(=O)[C@@H]1[C@H]2C(=O)O[C@H](c3ccccc3)[C@H](c3ccccc3)N2[C@H](c2ccc(OCCOC(=O)[C@H]3C[C@H]4C(=O)N[C@@H](Cc5ccccc5)C(=O)N4[C@H]3c3cccc(OCCO)c3)cc2)[C@@]12C(=O)Nc1ccc(I)cc12`, the composite z-score was 2.12 (inactive).

As for `CC(C)c1ccc(NN2C(C(O)c3cccs3)C=CC3C(=O)N(c4ccccc4)C(=O)C32)cc1` (stereo unspecified), the composite z-score was 0.213 (inactive).

For the molecule `CC1CC/C=C\[C@H]2OC34C=CCN(Cc5ccccc5)C(=O)[C@H]3N(CCO)C(=O)[C@@H]4C2C(=O)O1` (stereo partly specified), the composite z-score was 0.449 (inactive).

Turning to `COCCOC(=O)N1C(=O)[C@@]2(c3cc(C#CC4(O)CCCCCC4)ccc31)[C@H](C(=O)N1CCc3cc(OC)c(OC)cc3C1)[C@H]1C(=O)O[C@H](c3ccccc3)[C@H](c3ccccc3)N1[C@@H]2c1ccccc1OCCO`, the composite z-score is -0.0915 (inactive).

For `COc1ccc([Si](C)(C)[C@H]2[C@H](CC(=O)N3CCC[C@H]3CO)O[C@@]3(C(=O)N(Cc4ccc(N5C(=O)c6cccc7cccc5c67)cc4)c4ccccc43)[C@@H]2C)cc1`, the composite z-score is 0.531 (inactive).
